Assay results as given in PubChem BioAssay.
Several values for one entry are separate records, joined by “and”; a condition that tells them apart may be missing. Equal values may be shown once. Activity calls are given as the source filed them.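 Rule for the calls, unless noted: active = inhibition at or above 50% relative to wild type and mutant plate controls; inactive = inhibition below 50%.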

What was measured:
[1] = inhibitors of TNFa-induced NFkB p65 translocation, primary screen, imaging, HUVEC, MLSMR starter and 10KST1 sets (AID 438;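 active = inhibition above 20% together with a positive visual image hit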;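 note: compound added about 3h40 before a 20 min TNFalpha stimulation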;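 for inhibition: signal is the nuclear over cytoplasmic p65 intensity ratio per well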); details: HUVEC TNFa-induced p65 nuclear translocation; cell count: measured here: nuclei count (cytotoxicity indicator), at 2.08 µM; inhibition: at 2 µM, stronger effect = higher value, 0% TNFa-plus-vehicle, 100% no-TNFa wells
[2] = reduction of polyQ htt aggregates in cells – imaging, exon1htt(103Q)mCFP cells, high-content imaging, primary screen (AID 483;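 active = visual image review flags a hit and inhibition of aggregation exceeds 20%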;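 note: compound exposure lasted 3 days before fixation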;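 for nuclei count: percent of the per-plate median nuclei count of sample wells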); details: exon1htt(103Q)mCFP cell line, aggregate imaging, at 2 µM; inhibition of aggregation: stronger effect = higher value; nuclei count: measured here: cell count, toxicity
[3] = endothelial E-selectin expression blockers – imaging, HUVEC, immunofluorescence, MLSMR starter and 10KST1 sets, primary screen (AID 487;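 active = visually confirmed hit in the image check and inhibition above 20%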;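 for inhibition: signal is fraction of cell area covered by stained E-selectin grains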;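 for nuclei count: 100% = median nuclei count of all wells on the same plate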); details: HUVEC TNFalpha-induced E-selectin immunofluorescence imaging, at 2 µM; inhibition: stronger effect = higher value; nuclei count: measured here: cell number, toxicity
[4] = Primary imaging screen for DUSP6 inhibitors that restore phospho-Erk in transfected HeLa cells, chemical complementation (AID 609;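 active = compounds giving at least 50% inhibition in the cell-based MKP-3 phosphatase rescue imaging test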;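 for inhibition: phospho-Erk level distribution per well compared with pooled transfected vehicle control wells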); details: HeLa MKP-3 transfected, phospho-Erk imaging KS statistic, at 10 µM, cells stimulated with TPA for 15 min
[5] = molecular target: Dual specificity protein phosphatase 6 (Homo sapiens) (UniProt Q16828); assay: as above; details: HeLa MKP-3 transfected, phospho-Erk imaging KS statistic; at 10 µM; stronger effect = higher value; cells stimulated with TPA for 15 min
Sequence of Dual specificity protein phosphatase 6 (Homo sapiens) (Q16828 whole entry, looked up): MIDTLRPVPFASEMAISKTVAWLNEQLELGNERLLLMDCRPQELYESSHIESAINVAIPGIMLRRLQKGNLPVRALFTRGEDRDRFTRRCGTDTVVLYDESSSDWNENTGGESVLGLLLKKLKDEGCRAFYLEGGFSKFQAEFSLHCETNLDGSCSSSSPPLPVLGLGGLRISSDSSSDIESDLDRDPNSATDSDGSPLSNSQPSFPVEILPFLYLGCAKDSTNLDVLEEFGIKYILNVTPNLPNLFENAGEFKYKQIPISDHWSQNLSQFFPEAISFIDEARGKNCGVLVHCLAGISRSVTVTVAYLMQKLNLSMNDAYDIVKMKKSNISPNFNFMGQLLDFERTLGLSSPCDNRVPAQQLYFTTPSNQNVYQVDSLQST

[6] = molecular target: Voltage-gated potassium channel subunit beta-2 (Rattus norvegicus) (UniProt P62483); assay: inhibitors of rat Kvbeta2 reductase activity – biochemical, NADPH fluorescence, primary screen (AID 622;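 active = fluorescence slope higher than the sample average by over 3 SD, cut at about -0.22 in these data, passing the limit was not always enough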;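 note: slope of raw intensity against log time taken from 70 to 1610 s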); details: recombinant KvBeta, 4-cyanobenzaldehyde reduction, at 10 µM, stronger effect = higher value
Sequence of Voltage-gated potassium channel subunit beta-2 (Rattus norvegicus) (P62483 whole entry, looked up): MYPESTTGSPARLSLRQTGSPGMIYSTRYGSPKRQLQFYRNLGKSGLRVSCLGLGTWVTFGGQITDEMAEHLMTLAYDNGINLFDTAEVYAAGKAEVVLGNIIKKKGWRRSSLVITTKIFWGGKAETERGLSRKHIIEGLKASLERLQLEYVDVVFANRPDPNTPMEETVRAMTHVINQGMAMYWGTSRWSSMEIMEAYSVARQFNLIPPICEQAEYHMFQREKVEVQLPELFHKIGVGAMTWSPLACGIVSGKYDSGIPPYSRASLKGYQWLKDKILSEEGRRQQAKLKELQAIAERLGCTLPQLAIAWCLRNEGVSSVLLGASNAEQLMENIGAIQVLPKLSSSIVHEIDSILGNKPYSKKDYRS

[7] = molecular target: Voltage-gated potassium channel subunit beta-2 (Rattus norvegicus) (UniProt P62483); assay: enhancers of rat Kvbeta2 NADPH turnover – biochemical, NADPH fluorescence, primary screen (AID 623;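 active = NADPH fluorescence slope more negative than the mean of all samples by about 3 SD, 99.7% confidence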;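 note: fluorescence intensity change per second fitted from 20 to 320 s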); details: Recombinant KvBeta, NADPH fluorescence decrease slope, 10 min; at 10 µM; stronger effect = lower value
[8] = molecular target: Alpha-2C adrenergic receptor (Homo sapiens) (UniProt P18825); assay: compounds altering alpha2C-coupled GIRK flux – cell-based, HEK293 alpha2C/GIRK1/2, thallium flux, primary screen (AID 624;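 active = fluorescence slope after compound addition differing from the mean of all screened samples at 99.7% confidence, in either direction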;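 note: slope of fluorescence ratio to pre-addition baseline per second over 15 to 24 s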); details: thallium flux BTC fluorescence, at 10 µM, actives lie on both sides
Sequence of Alpha-2C adrenergic receptor (Homo sapiens) (P18825 whole entry, looked up): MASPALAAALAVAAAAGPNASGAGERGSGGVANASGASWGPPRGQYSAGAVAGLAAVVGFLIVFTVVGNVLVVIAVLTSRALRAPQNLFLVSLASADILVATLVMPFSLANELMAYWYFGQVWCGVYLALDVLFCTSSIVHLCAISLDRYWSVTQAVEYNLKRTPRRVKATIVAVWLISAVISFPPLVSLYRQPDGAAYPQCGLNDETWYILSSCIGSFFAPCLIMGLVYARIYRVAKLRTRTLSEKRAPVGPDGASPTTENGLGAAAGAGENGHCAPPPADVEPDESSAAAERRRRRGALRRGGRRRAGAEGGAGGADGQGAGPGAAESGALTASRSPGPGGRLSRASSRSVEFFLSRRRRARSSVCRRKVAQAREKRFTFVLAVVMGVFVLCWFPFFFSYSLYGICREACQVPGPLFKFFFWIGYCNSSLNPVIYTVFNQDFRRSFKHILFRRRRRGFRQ

[9] = molecular target: Muscarinic acetylcholine receptor M4 (Homo sapiens) (UniProt P08173); assay: M4-linked GIRK flux change, two-sided – cell-based, HEK293 M4/GIRK, thallium flux, BTC-AM, M4 allosteric agonist project, primary screen (AID 625;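 active = fluorescence slope after compound addition differing from the mean of all tested samples at 99.7% confidence, mostly higher but some lower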;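 note: thallium influx through GIRK channels coupled to M4 in HEK293 cells with BTC-AM dye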); details: at 10 µM, actives lie on both sides
Sequence of Muscarinic acetylcholine receptor M4 (Homo sapiens) (P08173 whole entry, looked up): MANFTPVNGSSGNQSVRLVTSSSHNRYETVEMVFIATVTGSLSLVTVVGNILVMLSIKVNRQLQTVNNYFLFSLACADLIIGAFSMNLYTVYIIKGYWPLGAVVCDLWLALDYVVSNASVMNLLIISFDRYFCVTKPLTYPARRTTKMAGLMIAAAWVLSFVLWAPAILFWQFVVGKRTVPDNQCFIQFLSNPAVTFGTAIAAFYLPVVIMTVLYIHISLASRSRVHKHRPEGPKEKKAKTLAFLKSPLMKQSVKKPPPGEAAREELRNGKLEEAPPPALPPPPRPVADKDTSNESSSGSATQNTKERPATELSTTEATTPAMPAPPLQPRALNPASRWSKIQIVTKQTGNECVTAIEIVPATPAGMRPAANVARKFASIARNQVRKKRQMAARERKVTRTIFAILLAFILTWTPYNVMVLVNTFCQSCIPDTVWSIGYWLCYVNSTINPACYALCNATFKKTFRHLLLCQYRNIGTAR

[10] = inhibitors of larval lipid processing in zebrafish, primary screen, whole organism, PED6 fluorescence, gall bladder and intestine (AID 686;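 active = a full or partial loss of lipid-probe fluorescence in the fish gall bladder, intestine or both, judged by eye; inactive = no fluorescence loss, or compound toxic to the fish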;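 note: larvae 5 to 7 days old with five fish per well; signal comes from phospholipase A2 cleavage of quenched PED6 carried via bile; overnight exposure to compound and PED6 before scoring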); details: Zebrafish larvae PED6 lipid processing, fluorescence scoring; screened at 20 µM (by protocol)
[11] = loss of swimming-algae plug formation – whole organism, Chlamydomonas reinhardtii, WT vs cilia-less mutant, absorbance, 96-well, primary screen (AID 463189); details: Chlamydomonas reinhardtii gravitaxis, OD600 absorbance, 2 days; at 10 µM; stronger effect = higher value;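 note: 0% = wild type cc124 cells in DMSO and 100% = ciliumless bld1 mutant cells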
[12] = blockers of RIG-like receptor reporter activation – cell-based, Sendai virus stimulus, luciferase, 10K MLSCN set, TLR/RLR signaling modifier project, primary screen (AID 602276;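 active = inhibition at or above 50% at 10 µM; inactive = inhibition below 50%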;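 note: firefly luciferase from ISG56 promoter only with Renilla not read in this screen; 0% = Sendai virus plus DMSO and 100% = medium plus DMSO without virus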); details: HEK293 RL24 IRF3 luciferase reporter, at 10 µM, stronger effect = higher value
[13] = TLR3 IRF3 reporter activation blockers – cell-based, poly I:C stimulus, luciferase, 10K MLSCN set, primary screen (AID 602277;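 active = inhibition of the reporter signal at or above 50%; inactive = inhibition below 50%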); details: HEK293-TLR3 RL24 IRF3 luciferase reporter, at 10 µM, stronger effect = higher value
[14] = measured here: cell density z-score
[15] = measured here: nuclear c-Myc green intensity z-score
[16] = measured here: nuclear pErk red intensity z-score, stronger effect = higher value

Compound	cell count [1]	inhibition [1]	inhibition of aggregation [2]	nuclei count [2] [%]	inhibition [3]	nuclei count [3] [%]	z-score [4, 14]	z-score [4, 15]	z-score [4, 16]	inhibition [5]	fluorescence slope [6]	NADPH fluorescence slope [7]	slope [8]	fluorescence slope [9]	outcome [10]	inhibition [11]	inhibition [12]	inhibition [13]
COc1ccc(C2/C(=C(/O)c3cnn(-c4ccccc4)c3C)C(=O)C(=O)N2CCN(C)C)cc1OC (stereo not given)	517	-9.1% (inactive)	16% (inactive)	72.6	-17.7% (inactive)	125	-1.21	1.21	1.2	-6.86% (inactive)	-0.428 (inactive)	-0.000117 (inactive)	0.00586 (inactive)	0.00527 (inactive)	inactive	-4.78% (inactive)	2.76% (inactive)	15.6% (inactive)
c1ccc(-c2ccc(C(c3ccccc3)n3ccnc3)cc2)cc1 (stereo not given)	591	2% (inactive)	10.9% (inactive)	91.4	-58.4% (inactive)	106	-1.14	0.79	-0.101	16.8% (inactive)	-0.555 (inactive)	-3.5e-05 (inactive)	0.00412 (inactive)	0.00623 (inactive)	inactive	13.3% (inactive)	2.51% (inactive)	18.2% (inactive)
CS(=O)(=O)Nc1ccc([N+](=O)[O-])cc1Oc1ccccc1	692	-0.7% (inactive)	0% (inactive)	95.3	-24.1% (inactive)	124	-0.515	1.09	-0.635	11.3% (inactive)	-0.557 (inactive)	-3.9e-05 (inactive)	0.00467 (inactive)	0.00499 (inactive)	active; no signal in intestine only	9.15% (inactive) and 12.1% (inactive)	15% (inactive)	15.8% (inactive)
COC(=O)/C=c1/s/c(=C(/C#N)C(=O)N2CCOCC2)n(-c2ccccc2)c1=O	611	1.5% (inactive)	-12.2% (inactive)	98.4	7.3% (inactive)	119	0.31	-0.164	-0.787	1.63% (inactive)	-0.479 (inactive)	-5e-05 (inactive)	0.0052 (inactive)	0.00508 (inactive)	inactive	21% (inactive)	15.2% (inactive)	17.7% (inactive)
Cc1ccc(-c2nnc(-c3cccc(Br)c3)o2)cc1	512	-1.8% (inactive)	-23.2% (inactive)	96.1	-41.7% (inactive)	126	0.516	0.261	0.911	-15.1% (inactive)	-0.487 (inactive)	-9.8e-05 (inactive)	0.00623 (inactive)	0.00652 (inactive)	inactive	8.63% (inactive)	-18% (inactive)	-64% (inactive)
Cc1cc(/C=c2/sc3nc4ccccc4n3c2=O)c(C)n1-c1ccccn1	477	-8.3% (inactive)	-17% (inactive)	105	-51.9% (inactive)	114	0.162	1.46	-0.242	1.04% (inactive)	-0.436 (inactive)	-8.3e-05 (inactive)	0.00546 (inactive)	0.00476 (inactive)	inactive	-7.65% (inactive)	58.3% (active)	93% (active)
O=C(Nc1nccs1)NC(C(F)(F)F)C(F)(F)F	620	10.3% (inactive)	-10.4% (inactive)	101	14.4% (inactive)	95.3	0.47	-0.00766	-0.375	3.49% (inactive)	-0.522 (inactive)	-4.1e-05 (inactive)	0.00624 (inactive)	0.00652 (inactive)	inactive	28.7% (inactive)	22.5% (inactive)	33.5% (inactive)
O=C(CCN1C(=O)c2ccccc2C1=O)OCN1C(=O)c2ccccc2C1=O	490	2.7% (inactive)	10% (inactive)	95.1	-112% (inactive)	151	0.766	-1.53	-0.92	29.7% (inactive)	-0.336 (inactive)	4.5e-07 (inactive)	0.00721 (inactive)	0.00607 (inactive)	inactive	1.44% (inactive)	-10.1% (inactive)	-11.6% (inactive)
CCc1cc2c(=O)c(-c3nc4ccccc4[nH]3)coc2cc1OC(=O)N1CCOCC1	666	-4.8% (inactive)	-15.2% (inactive)	126	-44.8% (inactive)	149	0.051	0.477	-0.475	-9.53% (inactive)	-0.483 (inactive)	-3e-05 (inactive)	0.00512 (inactive)	0.00565 (inactive)	inactive	-11.5% (inactive)	-4.36% (inactive)	-9.08% (inactive)
O=C(Nc1ccccc1C(=O)NCCCn1ccnc1)c1ccccc1	440	-10.6% (inactive)	9.5% (inactive)	110	-58.9% (inactive)	90.3	0.245	0.366	-0.747	3.97% (inactive)	-0.353 (inactive)	1.7e-06 (inactive)	0.00553 (inactive)	0.00574 (inactive)	inactive	-14.6% (inactive)	12.2% (inactive)	22.1% (inactive)
